# Laboratory results from ChEMBL document CHEMBL1961873, “Compounds: GSK PKIS; Assays: Nanosyn kinase panel” (2012).
# Key:
# [1] = target: Sphingosine kinase 1 (Homo sapiens) (UniProt Q9NYA1); details: at 1 µM;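 further: mean SPHK1 inhibition value reported from the GSK PKIS kinase panel screen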
# [2] = target: T1, Sphingosine kinase 2 (Homo sapiens) (UniProt Q9NRA0); details: at 0.1 µM
# T1 sequence (whole entry): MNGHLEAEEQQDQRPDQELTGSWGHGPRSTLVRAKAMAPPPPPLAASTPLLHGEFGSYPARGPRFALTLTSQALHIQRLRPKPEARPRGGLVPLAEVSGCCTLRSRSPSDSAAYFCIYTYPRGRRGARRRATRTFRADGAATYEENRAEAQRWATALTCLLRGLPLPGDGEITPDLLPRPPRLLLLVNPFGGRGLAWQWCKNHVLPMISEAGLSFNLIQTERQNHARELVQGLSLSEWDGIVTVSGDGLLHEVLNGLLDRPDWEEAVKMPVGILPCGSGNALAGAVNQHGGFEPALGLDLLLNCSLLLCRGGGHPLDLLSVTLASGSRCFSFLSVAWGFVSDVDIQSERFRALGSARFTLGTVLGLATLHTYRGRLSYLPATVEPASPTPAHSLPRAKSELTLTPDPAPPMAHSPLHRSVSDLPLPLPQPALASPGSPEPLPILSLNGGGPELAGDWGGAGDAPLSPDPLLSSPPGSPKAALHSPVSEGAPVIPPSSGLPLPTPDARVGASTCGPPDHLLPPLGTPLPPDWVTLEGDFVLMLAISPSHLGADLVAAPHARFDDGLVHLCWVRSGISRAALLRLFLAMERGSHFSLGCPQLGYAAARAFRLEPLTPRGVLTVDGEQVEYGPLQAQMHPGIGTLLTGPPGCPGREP
# [3] = target: T1, Sphingosine kinase 2 (Homo sapiens); details: at 1 µM
# [4] = target: Casein kinase II subunit alpha (Homo sapiens) (UniProt P68400); details: at 0.1 µM
# Chain of Casein kinase II subunit alpha (Homo sapiens) (P68400 whole entry, looked up): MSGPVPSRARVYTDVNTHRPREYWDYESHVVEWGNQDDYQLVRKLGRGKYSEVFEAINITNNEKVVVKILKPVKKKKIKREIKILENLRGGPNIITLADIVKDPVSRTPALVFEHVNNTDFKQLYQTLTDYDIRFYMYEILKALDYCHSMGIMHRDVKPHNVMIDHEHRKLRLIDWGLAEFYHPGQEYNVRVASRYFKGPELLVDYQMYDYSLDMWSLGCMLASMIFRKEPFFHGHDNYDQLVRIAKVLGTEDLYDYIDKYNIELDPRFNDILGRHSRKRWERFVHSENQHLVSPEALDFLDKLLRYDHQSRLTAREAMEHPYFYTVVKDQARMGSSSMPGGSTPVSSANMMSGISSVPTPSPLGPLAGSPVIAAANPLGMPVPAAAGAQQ
# [5] = target: Casein kinase II subunit alpha (Homo sapiens) (UniProt P68400); details: at 1 µM
# [6] = target: T2, Inhibitor of nuclear factor kappa-B kinase subunit alpha (Homo sapiens) (UniProt O15111); details: at 0.1 µM
# T2 sequence (whole entry): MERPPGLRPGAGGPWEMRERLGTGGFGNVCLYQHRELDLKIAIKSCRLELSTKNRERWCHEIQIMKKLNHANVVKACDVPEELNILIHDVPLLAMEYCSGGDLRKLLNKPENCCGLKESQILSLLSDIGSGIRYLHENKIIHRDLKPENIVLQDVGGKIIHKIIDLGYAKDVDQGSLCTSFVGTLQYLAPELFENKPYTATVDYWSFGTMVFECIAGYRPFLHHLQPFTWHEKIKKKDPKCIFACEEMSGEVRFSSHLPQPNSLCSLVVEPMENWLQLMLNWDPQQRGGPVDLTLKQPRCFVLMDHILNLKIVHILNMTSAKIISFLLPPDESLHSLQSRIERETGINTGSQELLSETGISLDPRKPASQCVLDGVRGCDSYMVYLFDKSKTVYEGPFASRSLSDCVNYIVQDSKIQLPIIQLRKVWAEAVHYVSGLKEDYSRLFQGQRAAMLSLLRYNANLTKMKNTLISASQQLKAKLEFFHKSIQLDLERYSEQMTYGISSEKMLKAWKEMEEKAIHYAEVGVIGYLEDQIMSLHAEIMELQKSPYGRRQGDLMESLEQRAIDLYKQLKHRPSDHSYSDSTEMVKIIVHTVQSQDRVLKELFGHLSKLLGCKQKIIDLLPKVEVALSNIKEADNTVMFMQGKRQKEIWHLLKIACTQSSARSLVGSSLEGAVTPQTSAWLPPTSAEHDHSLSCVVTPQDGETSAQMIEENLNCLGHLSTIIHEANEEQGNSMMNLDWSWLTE
# [7] = target: T2, Inhibitor of nuclear factor kappa-B kinase subunit alpha (Homo sapiens); details: at 1 µM
# [8] = target: T3, Inhibitor of nuclear factor kappa-B kinase subunit beta (Homo sapiens) (UniProt O14920); details: at 0.1 µM
# T3 sequence (whole entry): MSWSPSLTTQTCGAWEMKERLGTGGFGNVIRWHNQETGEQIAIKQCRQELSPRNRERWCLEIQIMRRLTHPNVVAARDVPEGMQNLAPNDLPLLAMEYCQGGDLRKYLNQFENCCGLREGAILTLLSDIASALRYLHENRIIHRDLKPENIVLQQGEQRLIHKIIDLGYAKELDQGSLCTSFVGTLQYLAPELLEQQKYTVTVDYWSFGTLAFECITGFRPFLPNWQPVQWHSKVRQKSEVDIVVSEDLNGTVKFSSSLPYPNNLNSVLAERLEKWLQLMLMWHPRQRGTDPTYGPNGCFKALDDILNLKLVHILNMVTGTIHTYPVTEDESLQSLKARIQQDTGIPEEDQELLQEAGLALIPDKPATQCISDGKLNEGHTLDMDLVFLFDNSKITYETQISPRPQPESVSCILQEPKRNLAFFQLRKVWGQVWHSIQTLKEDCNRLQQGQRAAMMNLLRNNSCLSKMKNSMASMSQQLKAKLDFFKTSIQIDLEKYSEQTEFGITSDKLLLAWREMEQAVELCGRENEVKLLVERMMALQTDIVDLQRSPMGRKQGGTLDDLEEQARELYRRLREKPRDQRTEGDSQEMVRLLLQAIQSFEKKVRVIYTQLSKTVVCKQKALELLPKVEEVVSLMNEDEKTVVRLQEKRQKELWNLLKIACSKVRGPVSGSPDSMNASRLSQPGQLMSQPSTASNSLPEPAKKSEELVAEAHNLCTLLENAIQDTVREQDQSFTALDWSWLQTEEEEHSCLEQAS
# [9] = target: T3, Inhibitor of nuclear factor kappa-B kinase subunit beta (Homo sapiens); details: at 1 µM
# [10] = target: T4, Inhibitor of nuclear factor kappa-B kinase subunit epsilon (Homo sapiens) (UniProt Q14164); details: at 0.1 µM
# T4 sequence (whole entry): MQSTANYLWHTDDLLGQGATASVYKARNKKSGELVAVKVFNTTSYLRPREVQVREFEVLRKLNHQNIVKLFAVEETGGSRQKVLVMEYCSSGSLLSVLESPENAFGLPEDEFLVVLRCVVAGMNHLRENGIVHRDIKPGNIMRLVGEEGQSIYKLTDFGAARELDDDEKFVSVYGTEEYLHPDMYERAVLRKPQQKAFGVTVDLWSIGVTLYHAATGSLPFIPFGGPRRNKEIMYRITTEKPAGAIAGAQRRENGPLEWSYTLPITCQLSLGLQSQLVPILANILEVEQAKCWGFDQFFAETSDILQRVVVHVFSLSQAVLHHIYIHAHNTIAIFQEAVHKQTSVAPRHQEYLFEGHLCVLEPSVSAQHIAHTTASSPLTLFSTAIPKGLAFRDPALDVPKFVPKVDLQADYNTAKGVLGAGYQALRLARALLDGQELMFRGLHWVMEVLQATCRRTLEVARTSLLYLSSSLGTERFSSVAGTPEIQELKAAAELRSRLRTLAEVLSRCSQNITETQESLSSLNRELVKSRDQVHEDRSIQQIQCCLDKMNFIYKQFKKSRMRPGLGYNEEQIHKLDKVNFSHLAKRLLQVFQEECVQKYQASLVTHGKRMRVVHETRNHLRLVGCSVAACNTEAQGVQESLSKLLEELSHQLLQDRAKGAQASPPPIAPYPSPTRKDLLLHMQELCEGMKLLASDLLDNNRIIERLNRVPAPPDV
# [11] = target: T4, Inhibitor of nuclear factor kappa-B kinase subunit epsilon (Homo sapiens); details: at 1 µM
# [12] = target: T5, Serine/threonine-protein kinase Nek1 (Homo sapiens) (UniProt Q96PY6); details: at 0.1 µM
# T5 sequence (whole entry): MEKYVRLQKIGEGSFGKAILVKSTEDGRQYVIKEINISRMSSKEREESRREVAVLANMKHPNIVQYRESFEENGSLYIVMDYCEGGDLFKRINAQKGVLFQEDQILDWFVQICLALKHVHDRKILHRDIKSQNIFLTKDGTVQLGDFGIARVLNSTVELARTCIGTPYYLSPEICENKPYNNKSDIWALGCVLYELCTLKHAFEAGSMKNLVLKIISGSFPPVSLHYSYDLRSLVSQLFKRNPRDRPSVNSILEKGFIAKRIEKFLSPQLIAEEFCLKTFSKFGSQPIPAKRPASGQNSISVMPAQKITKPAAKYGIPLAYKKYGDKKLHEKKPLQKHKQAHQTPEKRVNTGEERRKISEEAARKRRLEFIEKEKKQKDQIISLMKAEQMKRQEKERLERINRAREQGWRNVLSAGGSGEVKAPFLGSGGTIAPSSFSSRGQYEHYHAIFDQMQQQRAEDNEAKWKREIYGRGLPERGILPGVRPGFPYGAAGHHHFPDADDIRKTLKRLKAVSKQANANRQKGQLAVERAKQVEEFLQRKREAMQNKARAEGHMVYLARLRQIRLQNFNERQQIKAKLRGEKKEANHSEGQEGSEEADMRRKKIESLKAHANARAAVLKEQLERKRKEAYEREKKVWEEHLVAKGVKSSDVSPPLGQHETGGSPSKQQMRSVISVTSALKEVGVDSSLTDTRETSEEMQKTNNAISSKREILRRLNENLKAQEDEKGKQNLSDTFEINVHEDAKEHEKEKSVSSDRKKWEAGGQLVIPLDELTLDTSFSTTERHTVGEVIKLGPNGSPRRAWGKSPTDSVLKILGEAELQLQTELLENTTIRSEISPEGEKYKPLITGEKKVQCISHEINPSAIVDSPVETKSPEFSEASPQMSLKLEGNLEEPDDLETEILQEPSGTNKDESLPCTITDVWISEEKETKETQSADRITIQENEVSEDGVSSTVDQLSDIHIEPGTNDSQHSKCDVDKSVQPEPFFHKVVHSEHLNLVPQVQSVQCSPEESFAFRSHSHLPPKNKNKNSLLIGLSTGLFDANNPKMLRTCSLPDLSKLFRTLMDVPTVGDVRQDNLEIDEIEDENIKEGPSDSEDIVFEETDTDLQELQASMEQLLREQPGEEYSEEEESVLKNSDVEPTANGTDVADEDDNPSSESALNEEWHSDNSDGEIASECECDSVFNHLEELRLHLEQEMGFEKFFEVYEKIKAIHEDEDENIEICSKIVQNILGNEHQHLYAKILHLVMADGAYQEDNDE
# [13] = target: T5, Serine/threonine-protein kinase Nek1 (Homo sapiens); details: at 1 µM
# [14] = target: T6, Serine/threonine-protein kinase Nek2 (Homo sapiens) (UniProt P51955); details: at 0.1 µM
# T6 sequence (whole entry): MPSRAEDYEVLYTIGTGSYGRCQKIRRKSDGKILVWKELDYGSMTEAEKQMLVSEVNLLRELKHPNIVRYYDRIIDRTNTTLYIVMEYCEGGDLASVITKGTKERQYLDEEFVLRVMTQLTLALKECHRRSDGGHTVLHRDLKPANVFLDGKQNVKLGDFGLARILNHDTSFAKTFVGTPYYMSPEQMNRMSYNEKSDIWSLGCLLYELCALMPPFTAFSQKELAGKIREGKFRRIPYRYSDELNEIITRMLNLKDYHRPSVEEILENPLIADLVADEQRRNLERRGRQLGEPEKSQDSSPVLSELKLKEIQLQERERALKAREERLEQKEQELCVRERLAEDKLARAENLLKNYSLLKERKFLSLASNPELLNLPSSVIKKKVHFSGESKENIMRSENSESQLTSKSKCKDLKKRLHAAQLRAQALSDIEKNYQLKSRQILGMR
# [15] = target: T6, Serine/threonine-protein kinase Nek2 (Homo sapiens); details: at 1 µM
# [16] = target: Serine/threonine-protein kinase Nek6 (Homo sapiens) (UniProt Q9HC98); details: at 0.1 µM
# Chain of Serine/threonine-protein kinase Nek6 (Homo sapiens) (Q9HC98 whole entry): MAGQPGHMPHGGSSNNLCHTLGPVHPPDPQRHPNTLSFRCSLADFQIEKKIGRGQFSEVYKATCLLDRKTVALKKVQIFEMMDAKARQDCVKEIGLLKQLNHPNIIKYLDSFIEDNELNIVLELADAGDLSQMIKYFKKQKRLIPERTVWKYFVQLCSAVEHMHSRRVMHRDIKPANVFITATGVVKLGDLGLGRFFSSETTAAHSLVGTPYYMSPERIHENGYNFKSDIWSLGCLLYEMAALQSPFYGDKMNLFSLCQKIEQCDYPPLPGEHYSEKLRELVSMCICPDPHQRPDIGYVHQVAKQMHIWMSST
# [17] = target: Serine/threonine-protein kinase Nek6 (Homo sapiens) (UniProt Q9HC98); details: at 1 µM
# [18] = target: Serine/threonine-protein kinase Nek7 (Homo sapiens) (UniProt Q8TDX7); details: at 0.1 µM
# Chain of Serine/threonine-protein kinase Nek7 (Homo sapiens) (Q8TDX7 whole entry, looked up): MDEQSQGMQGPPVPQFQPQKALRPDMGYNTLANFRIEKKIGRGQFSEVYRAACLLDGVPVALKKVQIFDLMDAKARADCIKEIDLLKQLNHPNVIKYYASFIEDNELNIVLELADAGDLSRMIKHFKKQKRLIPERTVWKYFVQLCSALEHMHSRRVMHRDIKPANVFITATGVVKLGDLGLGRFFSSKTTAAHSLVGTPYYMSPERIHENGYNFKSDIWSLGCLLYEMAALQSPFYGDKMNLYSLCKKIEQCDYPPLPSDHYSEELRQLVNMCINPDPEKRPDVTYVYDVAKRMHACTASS
# [19] = target: Serine/threonine-protein kinase Nek7 (Homo sapiens) (UniProt Q8TDX7); details: at 1 µM
# [20] = target: T7, Serine/threonine-protein kinase Nek9 (Homo sapiens) (UniProt Q8TD19); details: at 0.1 µM;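 further: reported value is the mean percent inhibition of NEK9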
# T7 sequence (whole entry): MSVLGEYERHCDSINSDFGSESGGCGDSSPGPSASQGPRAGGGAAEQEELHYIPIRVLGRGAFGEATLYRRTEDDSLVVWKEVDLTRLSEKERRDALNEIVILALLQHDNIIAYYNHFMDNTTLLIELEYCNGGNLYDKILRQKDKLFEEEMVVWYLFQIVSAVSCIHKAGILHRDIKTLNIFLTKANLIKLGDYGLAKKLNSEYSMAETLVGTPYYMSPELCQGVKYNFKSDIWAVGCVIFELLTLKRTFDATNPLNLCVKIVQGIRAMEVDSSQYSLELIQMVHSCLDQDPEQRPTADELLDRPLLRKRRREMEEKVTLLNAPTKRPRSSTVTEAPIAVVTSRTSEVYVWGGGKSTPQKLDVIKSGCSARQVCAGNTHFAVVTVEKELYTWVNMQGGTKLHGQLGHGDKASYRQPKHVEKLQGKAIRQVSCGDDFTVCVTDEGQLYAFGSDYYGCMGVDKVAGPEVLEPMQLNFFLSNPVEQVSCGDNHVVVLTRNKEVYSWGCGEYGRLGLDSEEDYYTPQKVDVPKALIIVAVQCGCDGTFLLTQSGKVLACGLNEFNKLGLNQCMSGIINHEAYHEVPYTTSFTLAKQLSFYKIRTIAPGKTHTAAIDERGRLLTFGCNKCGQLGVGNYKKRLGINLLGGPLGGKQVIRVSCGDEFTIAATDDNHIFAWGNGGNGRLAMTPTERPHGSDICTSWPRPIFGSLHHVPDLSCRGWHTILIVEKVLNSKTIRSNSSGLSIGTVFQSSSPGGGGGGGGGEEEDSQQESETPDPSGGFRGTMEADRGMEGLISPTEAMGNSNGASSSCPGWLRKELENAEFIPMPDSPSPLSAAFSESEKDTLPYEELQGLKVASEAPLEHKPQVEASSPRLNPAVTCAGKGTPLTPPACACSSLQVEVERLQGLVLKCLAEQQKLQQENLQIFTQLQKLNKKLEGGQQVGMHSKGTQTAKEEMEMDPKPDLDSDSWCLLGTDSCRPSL
# Chain of Sphingosine kinase 1 (Homo sapiens) (Q9NYA1 whole entry): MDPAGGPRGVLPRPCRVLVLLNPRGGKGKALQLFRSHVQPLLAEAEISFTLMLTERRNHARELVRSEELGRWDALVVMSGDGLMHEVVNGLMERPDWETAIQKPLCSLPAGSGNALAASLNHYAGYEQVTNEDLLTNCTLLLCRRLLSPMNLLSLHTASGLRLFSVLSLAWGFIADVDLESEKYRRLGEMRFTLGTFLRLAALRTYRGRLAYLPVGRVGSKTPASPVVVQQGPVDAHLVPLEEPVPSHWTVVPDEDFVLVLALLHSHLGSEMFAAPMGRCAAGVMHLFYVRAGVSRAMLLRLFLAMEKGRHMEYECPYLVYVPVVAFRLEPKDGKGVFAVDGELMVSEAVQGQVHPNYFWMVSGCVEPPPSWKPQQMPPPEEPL
smiles,measurement,setting,value
FC(F)(F)c1ccc(-c2nn3ncccc3c2-c2ccnc(Nc3ccc4c(c3)OCCO4)n2)cc1,inhibition,[1],0.29%
same,inhibition,[2],3.37%
same,inhibition,[3],4.75%
same,inhibition,[4],8.02%
same,inhibition,[5],19.8%
same,inhibition,[6],1.17%
same,inhibition,[7],0.75%
same,inhibition,[8],0.04%
same,inhibition,[9],2.22%
same,inhibition,[10],1.97%
same,inhibition,[11],-1.52%
same,inhibition,[12],4.77%
same,inhibition,[13],2.05%
same,inhibition,[14],1.11%
same,inhibition,[15],1.32%
same,inhibition,[16],-1.63%
same,inhibition,[17],1.37%
same,inhibition,[18],-5.04%
same,inhibition,[19],-5.62%
same,inhibition,[20],-5.79%
